Results published in PubChem BioAssay AID1220 (Sanford-Burnham Center for Chemical Genomics, 2008).
The whole screen tested about 190,000 compounds, of which about 1,300 (0.68%) were called active. The list comes from a sample in which actives are over-represented; it also holds similar structures and randomly drawn compounds. Values without a mark were called inactive. No stated cut-off is given here; in the data, active means inhibition above about 50%; inactive means the rest.

Each compound was assayed against Mannose-6-phosphate isomerase (Homo sapiens) (UniProt P34949) (assay: human PMI inhibitors, high substrate, primary screen, biochemical, fluorescence intensity, high mannose 6-phosphate (AID 1220)). Details: recombinant PMI enzyme, coupled fluorescence intensity; at 20 µM; stronger effect = higher value.
Sequence of Mannose-6-phosphate isomerase (Homo sapiens) (P34949 whole entry, looked up): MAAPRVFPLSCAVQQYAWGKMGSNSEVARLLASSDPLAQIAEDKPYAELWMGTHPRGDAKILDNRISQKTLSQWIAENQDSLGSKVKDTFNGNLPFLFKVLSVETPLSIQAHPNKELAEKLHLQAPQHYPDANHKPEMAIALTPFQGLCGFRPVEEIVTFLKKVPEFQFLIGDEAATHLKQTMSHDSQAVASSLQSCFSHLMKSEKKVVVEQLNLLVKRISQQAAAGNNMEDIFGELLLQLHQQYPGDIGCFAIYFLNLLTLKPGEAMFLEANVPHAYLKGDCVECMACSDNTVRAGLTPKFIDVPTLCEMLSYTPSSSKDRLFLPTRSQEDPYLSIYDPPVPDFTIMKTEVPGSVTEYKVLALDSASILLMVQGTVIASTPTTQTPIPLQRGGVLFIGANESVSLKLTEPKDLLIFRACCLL
Compound `OC(c1ccccc1)c1nc2ccccc2s1` (stereo not drawn) has an inhibition of 6%.
In the case of `CCOC(=O)c1c2ccc(OCC(=O)N/N=C/c3ccccc3C(F)(F)F)cc2n2ccccc12`, the inhibition is reported as 64.2% (active).
For `O=S(=O)(NC1CC2CCC1C2)c1ccc2c(c1)OCCO2` (stereo not drawn), the inhibition was 3.1%.
For `CCCCCCNS(=O)(=O)c1ccc(OC)c(OC)c1`, the inhibition was 5.6%.
For `CCN(CC)S(=O)(=O)c1cccc(C(=O)N/N=C/c2cccc(O)c2O)c1`, the inhibition was 53.1% (active).
`Cc1cc(NC(=O)c2ccccc2F)n(-c2nc3ccccc3[nH]2)n1` showed an inhibition of -1.3%.
`CCC(=O)NC(c1ccc(OC)cc1)c1c(O)ccc2ccccc12` (stereo not drawn) showed an inhibition of 44.2%.
`CCc1ccc(C2C(C#N)=C(N)N(N(C)C)C3=C2C(=O)CCC3)s1` (stereo not drawn) was tested, and the inhibition was 59.7% (active).
Work on `CN(C)/N=C/c1cc([N+](=O)[O-])ccc1O` yielded an inhibition of 9.8%.
Work on `CC(=O)N1CCN(CC(=O)Nc2cc(S(=O)(=O)N3CCOCC3)ccc2C)CC1` yielded an inhibition of 2%.
Compound `CCN1CCCc2cc(CN(CCN3CCOCC3)C(=S)Nc3ccc(OC)c(OC)c3)ccc21` has an inhibition of 22.3%.
In the case of `Cc1cccc(NCN2C(=O)C3C4C=CC(C4)C3C2=O)c1` (stereo not drawn), the inhibition is reported as 3.7%.
Compound `O=C(NCc1ccco1)c1ccc(CN2CCOCC2)cc1` has an inhibition of -9.5%.
Compound `COC(=O)C1=C(C(=O)OC)SC(=C2C(=S)C(C)(C)N(C(=O)CC(C)C)c3ccccc32)S1` has an inhibition of 33%.
Work on `CCn1c(CN2CCN(C(=O)c3ccco3)CC2)nc2c1c(=O)n(C)c(=O)n2C` yielded an inhibition of -1%.
In the case of `COc1ccccc1NC(=O)CN1CCC(n2c(C)nc3cc(F)ccc32)CC1`, the inhibition is reported as -4.8%.
Compound `O=C(NC1CCCc2ccccc21)c1ccc(CNc2c(N3CCOCC3)c(=O)c2=O)cc1` (stereo not drawn) has an inhibition of -6.9%.
`CCCCn1c(N)c(S(=O)(=O)c2ccc(C)cc2)c2nc3ccccc3nc21` showed an inhibition of 20.2%.
In the case of `COc1cccc(C(=O)Oc2c(CN3CCOCC3)cc(Cl)c3cccnc23)c1`, the inhibition is reported as 24%.
Compound `COc1ccc(C(=O)NCc2nnc(SCC(=O)Nc3cccc(F)c3)o2)cc1` has an inhibition of -10.6%.
In the case of `COc1cccc2c(=O)c3cccc(N)c3[nH]c12`, the inhibition is reported as 65.6% (active).
`COc1ccc(-n2c(Cn3c(=O)sc4ccccc43)nnc2SCC(=O)N2CCCC2)cc1` gave an inhibition of -4.6%.
`COc1cc(/C=C2\CCc3ccccc3C2=O)cc(OC)c1OC` was tested, and the inhibition was 23.9%.
For `COc1ccccc1NC(=O)C1=C(C)NC(=O)NC1c1ccccc1[N+](=O)[O-]` (stereo not drawn), the inhibition was 19.9%.
With `CC(=O)N1CC(c2ccccc2)C(c2ccc(Cl)cc2)=N1` (stereo not drawn) the inhibition was 11.8%.
Compound `O=C1NC2=C(CCc3ccccc32)C(c2ccccc2)N1` (stereo not drawn) has an inhibition of 2.3%.
With `N#C/C(=C\c1ccc(N2CCOCC2)o1)c1nc2ccccc2[nH]1` the inhibition was 45.8%.
In the case of `CCOC(=O)C(NC(=O)Nc1ccccc1)(OCC)C(F)(F)F` (stereo not drawn), the inhibition is reported as 5.2%.
In the case of `COC(=O)c1ccccc1NC(=O)COc1ccccc1[N+](=O)[O-]`, the inhibition is reported as -1.9%.
Work on `COc1cc(OC)cc(C(=O)NCC2CCCO2)c1` (stereo not drawn) yielded an inhibition of 12.6%.
In the case of `O=C(CSc1c2c(nc3cc(Cl)ccc13)CCCC2)NCCN1CCOCC1`, the inhibition is reported as 2.2%.
`COc1ccc(/C=C2\SC(=O)N(CCC(=O)Nc3ccc(S(=O)(=O)Nc4nccs4)cc3)C2=O)cc1` was tested, and the inhibition was 8.6%.
Work on `CC(=O)Nc1ccc(NS(=O)(=O)Cc2ccccc2)cc1` yielded an inhibition of 3.4%.
With `CCOC(=O)c1c(C)oc2c1c1c(c3ccccc32)OCN(Cc2cccnc2)C1` the inhibition was 67.3% (active).
`O=C(/C=C/c1ccoc1)c1ccccc1O` was tested, and the inhibition was 17.9%.
In the case of `CCN1C(=O)C(CC(=O)Nc2ccccc2)S/C1=N\c1ccccn1` (stereo not drawn), the inhibition is reported as -2.2%.
For `COC(=O)c1ccc2c(c1)NC1=C(C(=O)CC(C)(C)C1)C(c1ccncc1)N2` (stereo not drawn), the inhibition was 61.3% (active).
For `N#C/C(=C/c1ccc(N2CCOCC2)o1)c1nc2ccccc2[nH]1`, the inhibition was 38.4%.
For `Cc1ccc(C2NC(=O)c3c(sc(C)c3C)N2)c(O)c1` (stereo not drawn), the inhibition was -21.9%.
Work on `CCOc1ccc(N=C2Sc3nc4ccc(C)cc4cc3CN2CCOC)cc1` yielded an inhibition of 9.3%.
For `CCOC(=O)CSc1[nH]c2cc(OC)ccc2c1[N+](=O)[O-]`, the inhibition was 9.3%.
`CC(=O)Nc1ccc2ccccc2c1` showed an inhibition of 6.5%.
`CC1CC(C)CN(CC(=O)c2cccs2)C1` (stereo not drawn) was tested, and the inhibition was -20.3%.
With `COc1ccc(Cn2nnnc2C(c2ccc3ncccc3c2)N2CCN(C3CCCCC3)CC2)cc1` (stereo not drawn) the inhibition was -3.1%.
`Cc1nc2c(n1C1CCCCC1)C(=O)c1ccccc1C2=O` was tested, and the inhibition was 35.4%.
For `CCOC(=O)c1cc(CC)sc1NC(=O)CC1Sc2ccc(C(F)(F)F)cc2NC1=O` (stereo not drawn), the inhibition was -5.2%.
`COc1ccc(/C=C(\C#N)C(=O)c2c(C)[nH]c3ccccc23)cc1OC` was tested, and the inhibition was 8.5%.
For `Fc1ccc(Nc2cccc3nccnc23)cc1`, the inhibition was 26.2%.
Work on `CCOCCCn1c(=N)c(C(=O)NCc2ccc3c(c2)OCO3)cc2c(=O)n3ccccc3nc21` yielded an inhibition of -7.7%.
In the case of `O=C(/C=C/c1ccc(-c2ccccc2[N+](=O)[O-])o1)c1ccc(Br)cc1`, the inhibition is reported as -32.8%.
Compound `CCOc1cc(/C=C2/C(=O)N(c3ccccc3)N=C2C)ccc1OC(=O)c1ccco1` has an inhibition of 43.2%.
`Cc1cc(NC(=O)c2ccccc2)n(-c2nc3ccccc3[nH]2)n1` was tested, and the inhibition was 59.2% (active).
Compound `COc1ccc(CCN(C)CCCN2CC(c3ccccc3)CC2=O)cc1OC` (stereo not drawn) has an inhibition of -9.7%.
`O=c1c2ccccc2sn1-c1cc(S(=O)(=O)N2CCOCC2)ccc1N1CCOCC1` was tested, and the inhibition was 96.3% (active).
For `Cc1ccc(C)n1-c1ccccc1N`, the inhibition was 57.3% (active).
`O=C(CSCc1ccc(Cl)cc1)NCCSCc1ccco1` was tested, and the inhibition was 4%.
`Cc1cccc(N=Cc2cc(Br)cc(Cl)c2O)c1` was tested, and the inhibition was 57.8% (active).
For `O=C(Nc1ccccc1OC(F)F)c1ccccc1`, the inhibition was 9.2%.
Work on `CN(C(=O)COc1ccccc1)c1nnc(-c2cccnc2)s1` yielded an inhibition of -0.3%.
`CNS(=O)(=O)c1ccc(NC(=S)Nc2ccc3c(c2)OCO3)cc1` was tested, and the inhibition was 55.7% (active).
For `CCCC(O)(c1ccc(Cl)cc1)C(CN1CCOCC1)c1ccccc1` (stereo not drawn), the inhibition was 5.2%.
In the case of `COc1ccc(C(=O)n2nnc3ccccc32)cc1OC`, the inhibition is reported as 6%.
`Cc1ccc(Nc2ncnc3sc(C)c(C)c23)cc1` showed an inhibition of 12.1%.
For `COc1cccc(C(=O)Nc2ccc3c(c2)C(=O)N(CCC(=O)O)C3=O)c1`, the inhibition was 3.7%.
Compound `COc1cc(C2CC(=O)NC3=C2C(=O)CC(C)(C)C3)ccc1O` (stereo not drawn) has an inhibition of 4.3%.
Work on `CN1CC=C2C(C#N)=C(N)C(C#N)(C#N)[C@H](c3ccoc3)[C@H]2C1` yielded an inhibition of 15.1%.
In the case of `Cc1cc2nc(-c3ccc(SCC(=O)Nc4nccs4)nc3)[nH]c2cc1C`, the inhibition is reported as -0.3%.
Work on `CN=c1scc(-c2cccs2)n1/N=C/c1ccc(O)c(O)c1O` yielded an inhibition of 34.6%.
For `CC(C)N1CCN(Cc2ccsc2)CC1CCO` (stereo not drawn), the inhibition was 5.4%.
For `CCOC(=O)c1cccc(NC(=O)CN(c2ccc(OC)cc2)S(=O)(=O)c2c(C)noc2C)c1`, the inhibition was 19.2%.
With `CC1=CC(C)(C)Nc2ccc(OS(=O)(=O)c3ccc(C)cc3)cc21` the inhibition was 51.5% (active).
In the case of `Cc1cc(C)n(CCCO)c(=O)c1C#N`, the inhibition is reported as -3.9%.
`COc1ccc2c(c1)Cc1sc(NC(=O)c3cccnc3)nc1-2` was tested, and the inhibition was 64.2% (active).
With `FC(F)Oc1ccc(/C=N/c2c(-c3ccc(OC(F)F)cc3)nc3n2CCS3)cc1` the inhibition was 1.9%.
Compound `Cc1ccc(NC(=O)CSc2nc(N)c(-c3ccccc3)c(=O)[nH]2)cc1Cl` has an inhibition of -0.7%.
`Cc1cc(N2CCN(C)CC2)nc2ccc(NC(=S)NCCN3CCc4ccccc4C3)cc12` showed an inhibition of -3.7%.
For `COc1cc(N)cc(NC(=O)c2ccncc2)c1`, the inhibition was 50.4% (active).
With `N#C/C(=C\c1cn(CCOc2ccccc2)c2ccccc12)C(=O)NCc1ccco1` the inhibition was -1.2%.
Work on `COc1ccc(/C(C)=N\NS(=O)(=O)c2ccccc2)cc1OC` yielded an inhibition of 4.4%.
For `N#Cc1cc(Oc2ccccc2)c(-n2nnc3ccccc32)cc1C#N`, the inhibition was 3.1%.
With `O=C(Nc1ccc(S(=O)(=O)Nc2ccc(F)cc2)cc1)c1ccc(CN2CCOCC2)cc1` the inhibition was 17%.
For `O=C(Nc1cc(S(=O)(=O)N2CCOCC2)ccc1N1CCOCC1)c1ccc(S(=O)(=O)N2CCCCC2)cc1`, the inhibition was -10.7%.
`CCOC(=O)c1c(N/N=C/c2ccncc2)n[nH]c1C` gave an inhibition of -0.3%.
Compound `CC1(C)CC2CC(C)(CN2C(=O)COc2cccc3ccccc23)C1` (stereo not drawn) has an inhibition of 2.7%.
In the case of `CC(C)(C)C(=O)NC(Nc1cccc2cccnc12)C(Cl)(Cl)Cl` (stereo not drawn), the inhibition is reported as 60.1% (active).
For `COc1ccc(OC)c2c1C(=O)c1ccccc1C2=O`, the inhibition was -55.2%.
Work on `CCCCc1nnc(NC(=O)C(C)Sc2nc(N)cc(=O)[nH]2)s1` (stereo not drawn) yielded an inhibition of 0.4%.
For `O=C(NC1CCCCC1)c1cc(Cl)nc2ccccc12`, the inhibition was 1.4%.
`COc1ccc(C(=O)Nc2ccc3c(c2)OCCO3)cc1` was tested, and the inhibition was -6.5%.
With `O=C(Cc1cccc2ccccc12)NCCOc1ccccc1F` the inhibition was 23.4%.
With `N#CC1=C(N)Oc2cc(O)ccc2C1c1ccccc1` (stereo not drawn) the inhibition was 7.4%.
With `CN1C(=O)c2cccc3c(Cl)ccc(c23)C1=O` the inhibition was -5.2%.
Work on `COc1cccc(NC2=NC3(CCCCC3)N=C(N)N2)c1` yielded an inhibition of -6.8%.
`COc1ccccc1NC(c1cccnc1)c1ccc2cccnc2c1O` (stereo not drawn) was tested, and the inhibition was 51.7% (active).
For `Cc1cccc(/C=N/NC(=O)C(C)Nc2cccc3ccccc23)n1` (stereo not drawn), the inhibition was -72.3%.
Compound `CCN(CC)C(=O)c1ccc(Cn2cc([N+](=O)[O-])cn2)o1` has an inhibition of 0%.
`Oc1ccc(Cl)cc1C=Nc1ccc(Br)cc1` gave an inhibition of 8.3%.
For `Clc1cccc(Cl)c1CNc1ccc(N2CCCC2)cc1`, the inhibition was 84.4% (active).
In the case of `COc1ccc(-n2c(C(C)(C)C)csc2=Nc2c(C)n(C)n(-c3ccccc3)c2=O)cc1`, the inhibition is reported as 5.7%.
`O=C(O)Cn1c2ccccc2c2ccccc21` gave an inhibition of -2.4%.
`O=C(CCc1c[nH]c2ccccc12)NCc1ccco1` was tested, and the inhibition was -5.8%.
Compound `CC(NC(=O)C(Cc1ccccc1)NC(=O)c1ccccc1)C(=O)O` (stereo not drawn) has an inhibition of -5.7%.
`COc1ccc(C(NC(C)=O)c2cc(Cl)c3cccnc3c2O)cc1OC` (stereo not drawn) was tested, and the inhibition was 55.7% (active).
